Compound activity: PubChem, several laboratories
PABP1 MLLE inh: inhibitors of microRNA-mediated deadenylation, human PABP1 MLLE binding; P11940; inhibition, % at 20 µM; hit rate 0.36% among 360,000; AID 588489; GST-MLLE / FITC-PAM2 fluorescence polarization; in the data active = inhibition above about 35%, passing the limit was not always enough
Target sequence (P11940 whole entry, looked up): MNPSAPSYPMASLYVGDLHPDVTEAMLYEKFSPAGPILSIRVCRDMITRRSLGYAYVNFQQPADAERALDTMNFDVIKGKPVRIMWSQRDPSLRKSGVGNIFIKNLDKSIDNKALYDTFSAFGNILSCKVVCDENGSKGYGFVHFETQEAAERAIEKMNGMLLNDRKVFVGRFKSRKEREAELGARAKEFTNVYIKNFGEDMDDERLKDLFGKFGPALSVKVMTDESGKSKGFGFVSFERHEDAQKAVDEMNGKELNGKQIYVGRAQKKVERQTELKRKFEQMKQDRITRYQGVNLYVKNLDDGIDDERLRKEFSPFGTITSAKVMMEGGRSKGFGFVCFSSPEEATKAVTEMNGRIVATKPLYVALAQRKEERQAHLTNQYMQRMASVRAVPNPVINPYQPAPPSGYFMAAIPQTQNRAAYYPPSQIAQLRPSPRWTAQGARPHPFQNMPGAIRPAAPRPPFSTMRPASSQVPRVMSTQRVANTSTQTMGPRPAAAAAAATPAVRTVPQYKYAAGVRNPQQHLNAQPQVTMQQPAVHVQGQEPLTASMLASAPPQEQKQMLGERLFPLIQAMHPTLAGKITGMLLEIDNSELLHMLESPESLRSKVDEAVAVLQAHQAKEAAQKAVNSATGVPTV
ALR inh: blocks human ALR sulfhydryl oxidase activity; P55789; inhibition, % (test concentration not listed); purified ALR, DTT oxidation, H2O2 HRP-luminol luminescence; AID 485317; hit rate 3.8% among 290,000;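 active = mean replicate inhibition above about 79%, with every replicate also reaching it, limit read from the data; inconclusive = only one of the two criteria met; inactive = mean below limit and not every replicate reaching it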
SUMO HTRF inh: SUMOylation inhibition; P63279; HTRF SUMOylation assay, SAE1/SAE2 + UBC9, in vitro; inhibition, % at 35 µM; hit rate 0.36% among 290,000; AID 2006; in the data active = inhibition above about 50%, passing the limit was not always enough; inconclusive = no clear call, values can overlap the other calls
PABP polyA inh: blocks human PABP binding to poly(A) RNA. hit rate 1% among 290,000. P11940. AID 2014. fluorescence polarization. inhibition, % at 35 µM;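 note: calls also rest on retests at 20 µM and on dose response follow-up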
Efflux pump inh: antifungal efflux pump inhibition, Nile Red retention | S. cerevisiae Candida pump triplex | hit rate 0.44% among 330,000 | inhibition, % at 10 µM;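 active = plate passing quality check with inhibition over a set limit, or well fluorescence over plate mean plus 4 SD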;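 note: Nile Red retained in pooled yeast measured as flow cytometry median fluorescence; higher means more Nile Red kept so more efflux inhibition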
eIF4H FP inh: inhibitors of RNA binding by human eIF4H. Q15056. eIF4H fluorescence polarization binding assay. hit rate 0.94% among 290,000. inhibition, % at 35 µM;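 note: calls also rest on retests at 20 µM and on dose response follow-up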
Hits are given with their value. Most compounds without a hit are left out; they make up all but 4.7% or so of the library. Unless noted, the rule behind the calls is not given here.

How did CCCc1nc(SCC(=O)c2ccc(OC)cc2)c2ccccc2n1 do in these assays?
PABP1 MLLE inh: inactive; ALR inh: 89.6; SUMO HTRF inh: inactive; PABP polyA inh: inactive; Efflux pump inh: inactive; eIF4H FP inh: inactive

How did Cc1ccc(OCc2n[nH]c(=S)n2Cc2ccccc2)cc1 do in these assays?
PABP1 MLLE inh: inactive; SUMO HTRF inh: inactive; PABP polyA inh: inactive; Efflux pump inh: inactive; eIF4H FP inh: inactive

What do the screens show for `CCOc1ccccc1NC(=S)/C(=C(\[O-])c1ccc2c(c1)OCCO2)[n+]1ccc(CC)cc1`?
PABP1 MLLE inh: inactive; ALR inh: inactive; SUMO HTRF inh: inactive; PABP polyA inh: inactive; Efflux pump inh: inactive; eIF4H FP inh: inactive

What do the screens show for `CCOC(=O)c1ccc(S(=O)(=O)NNC(=O)Cc2csc(C)n2)cc1`?
PABP1 MLLE inh: inactive; ALR inh: inactive; Efflux pump inh: inactive

How did COCCCNC(=O)c1cccc2c(-c3ccnn3C)coc12 do in these assays?
PABP1 MLLE inh: inactive

Results for Cc1ccc(CNC(=O)CSc2ccsc2[N+](=O)[O-])cc1 ?
PABP1 MLLE inh: inactive; ALR inh: inactive; SUMO HTRF inh: inactive; PABP polyA inh: inactive; Efflux pump inh: inactive; eIF4H FP inh: inactive

How did C=CCn1c(-c2cc(-c3ccc(C)cc3)nc3ccccc23)n[nH]c1=S do in these assays?
PABP1 MLLE inh: inactive; ALR inh: 94; SUMO HTRF inh: inactive; PABP polyA inh: inactive; Efflux pump inh: inactive; eIF4H FP inh: inactive

What do the screens show for `COC(=O)c1ccc(NC2=C(Cl)C(=O)OC2OC(=O)c2ccccc2)cc1` (stereo unspecified)?
PABP1 MLLE inh: inactive; ALR inh: 97.0; SUMO HTRF inh: inactive; PABP polyA inh: inactive; Efflux pump inh: inactive; eIF4H FP inh: inactive

How did COc1cc(C(=O)OCCN2CCCCC2)ccc1O do in these assays?
PABP1 MLLE inh: inactive; ALR inh: inactive; SUMO HTRF inh: inactive; PABP polyA inh: inactive; Efflux pump inh: inactive; eIF4H FP inh: inactive

Results for C[N+]1(CC(=O)OCCCc2ccccc2)CCCCC1 ?
PABP1 MLLE inh: inactive; ALR inh: inactive; SUMO HTRF inh: inactive; PABP polyA inh: 77; Efflux pump inh: inactive; eIF4H FP inh: inactive

How did C=CCN1C(=O)/C(=C\c2ccc(Cl)cc2)N=C1SCC(=O)NC1CCCCC1 do in these assays?
PABP1 MLLE inh: 40.3; ALR inh: inactive; SUMO HTRF inh: inactive; PABP polyA inh: inactive; Efflux pump inh: inactive; eIF4H FP inh: inactive

What do the screens show for `Cc1nn(C)c(C(=O)Sc2cccc(Cl)c2)c1[N+](=O)[O-]`?
PABP1 MLLE inh: inactive; ALR inh: 98.5; SUMO HTRF inh: inactive; PABP polyA inh: inactive; Efflux pump inh: inactive; eIF4H FP inh: inactive

Results for CCC(=O)OC1(C)C(=O)C=C2C=C(c3ccsc3)OC=C2C1=O (stereo unspecified) ?
PABP1 MLLE inh: inactive; ALR inh: inactive; SUMO HTRF inh: inactive; PABP polyA inh: 51; Efflux pump inh: inactive; eIF4H FP inh: 93

How did O=C1c2cccc3cccc(c23)C(=O)N1CCO do in these assays?
PABP1 MLLE inh: inactive

Results for Cc1ccc(NC(=O)CSCC(=O)Nc2ccccc2N2CCCC2)cc1 ?
PABP1 MLLE inh: inactive; ALR inh: 99.0; Efflux pump inh: inactive

Results for CCOC(=O)C1(C)CCCN1C(=O)c1ccc(C(=O)OC)cc1 (stereo unspecified) ?
PABP1 MLLE inh: inactive

Results for CCn1cnc2sc(C(=O)N3CCN(c4ccc(OC)cc4)CC3)c(C)c2c1=O ?
PABP1 MLLE inh: inactive; ALR inh: 81; SUMO HTRF inh: inactive; PABP polyA inh: inactive; Efflux pump inh: inactive; eIF4H FP inh: inactive

Results for NC(=O)c1ccc(NC(=O)CSc2cn(CC(=O)N3CCOCC3)c3ccccc23)cc1 ?
PABP1 MLLE inh: inactive; ALR inh: 99; SUMO HTRF inh: inactive; PABP polyA inh: inactive; Efflux pump inh: inactive; eIF4H FP inh: inactive

Results for Nc1cc(=O)nc(SCC(=O)Nc2ccccc2)n1-c1ccccc1 ?
PABP1 MLLE inh: inactive; ALR inh: inactive; SUMO HTRF inh: inactive; PABP polyA inh: inactive; Efflux pump inh: inactive; eIF4H FP inh: inactive

Results for CC(=O)c1ccc(OC(C)C)c(Cc2c(O)nc(N)[nH]c2=O)c1 ?
PABP1 MLLE inh: inactive; ALR inh: inactive; SUMO HTRF inh: inactive; PABP polyA inh: 99.8; Efflux pump inh: inactive; eIF4H FP inh: 0.7

Results for O=C(Nc1ccc(C2=CN(Cc3ccccc3)CCC2=O)cc1)OCc1ccccc1 ?
PABP1 MLLE inh: inactive; ALR inh: inactive; Efflux pump inh: inactive

Results for COc1cc(-c2cc(NC=O)c3ncc(-c4cccc(C(=O)N(C)C)c4)n3c2)cc(OC)c1OC ?
PABP1 MLLE inh: inactive

How did COC(=O)c1ccc(CNC(=O)c2c3c(nc4ccccc24)CCN(Cc2ccccc2)C3)cc1 do in these assays?
PABP1 MLLE inh: inactive; ALR inh: inactive; SUMO HTRF inh: inactive; PABP polyA inh: active; Efflux pump inh: inactive; eIF4H FP inh: 87

What do the screens show for `Cc1cc(NC(=O)COc2cccc3cccnc23)no1`?
SUMO HTRF inh: inactive; PABP polyA inh: inactive; eIF4H FP inh: inactive

How did Cc1ccc(CNC(=O)CCCCCNC(=O)N2CCn3c2nc2ccccc23)cc1 do in these assays?
PABP1 MLLE inh: inactive; ALR inh: inactive; SUMO HTRF inh: inactive; PABP polyA inh: inactive; Efflux pump inh: inactive; eIF4H FP inh: inactive

What do the screens show for `COc1ccc(/C=N\NC(=O)C2COc3ccccc3O2)cc1O` (stereo unspecified)?
PABP1 MLLE inh: inactive; ALR inh: 99; SUMO HTRF inh: inactive; PABP polyA inh: inactive; Efflux pump inh: inactive; eIF4H FP inh: inactive

Results for COc1ccc(/C=N/NC(=O)c2[nH]c3ccc(Cl)cc3c2-c2ccccc2)c(C(=O)O)c1OC ?
PABP1 MLLE inh: inactive; ALR inh: 98; SUMO HTRF inh: inactive; PABP polyA inh: inactive; Efflux pump inh: inactive; eIF4H FP inh: inactive

Results for COc1cccc(CNC(=O)c2ccc(C3SCCS3)cc2)c1 ?
PABP1 MLLE inh: inactive; ALR inh: 91; SUMO HTRF inh: inactive; PABP polyA inh: inactive; Efflux pump inh: inactive; eIF4H FP inh: inactive

How did CC1Cc2nc(SCC(=O)N3CCN(c4ccccc4)CC3)n(C)c(=O)c2S1 (stereo unspecified) do in these assays?
PABP1 MLLE inh: inactive; ALR inh: 98; SUMO HTRF inh: inactive; PABP polyA inh: inactive; Efflux pump inh: inactive; eIF4H FP inh: inactive

What do the screens show for `C[C@H](CO)N1C[C@H](C)[C@@H](CN(C)S(C)(=O)=O)Oc2ccc(NC(=O)NC3CCCCC3)cc2C1=O`?
PABP1 MLLE inh: inactive; ALR inh: inactive; Efflux pump inh: inactive

What do the screens show for `Cc1ccc(-c2nc(CS(=O)(=O)CC(=O)NC3CCCCCC3)c(C)o2)cc1`?
PABP1 MLLE inh: inactive; ALR inh: inactive; SUMO HTRF inh: inactive; PABP polyA inh: inactive; Efflux pump inh: inactive; eIF4H FP inh: inactive

How did Nc1c(/C=C2/C=CC(=O)C(O)=C2)c(=O)nc2sc(CC(=O)N3CCOCC3)nn12 do in these assays?
PABP1 MLLE inh: inactive

Results for CC(=O)N1CCOc2cc(S(=O)(=O)NCc3ccc(F)cc3)c(C)cc21 ?
PABP1 MLLE inh: inactive; ALR inh: inactive; SUMO HTRF inh: inactive; PABP polyA inh: inactive; Efflux pump inh: inactive; eIF4H FP inh: inactive
